# Source: PubChem
# zVAD death inh: inhibitors of zVAD-triggered necroptosis, primary screen, L929 cells | AID 1377, 2008 | viability rescue, % at 10 µM | hit rate 0.38% among 220,000 | L929 zVAD necroptosis rescue, ATP luminescence, 24 h; with zVAD 60 µM;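 active = activation, scaled between plate controls, above about 75%, limit read from the data; inactive = activation under that limit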;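 also: 0% = zVAD with DMSO and 100% = DMSO alone without zVAD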
# Mcl1-Bid inh: Mcl-1/Bid binding inhibitors, primary screen, biochemical, TR-FRET, 1536-well; TR-FRET Mcl-1/Bid-Dy647 peptide binding; inhibition, % at 21.7 µM; hit rate 0.97% among 220,000; AID 1021, 2008;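 active = compounds that cut the binding signal by more than half at the single screening dose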;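 also: His-tagged Mcl-1 with europium anti-His antibody binding Bid BH3 peptide; 0% = Mcl-1 plus peptide wells and 100% = peptide-only wells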
# Target sequence (Q07820 whole entry, looked up): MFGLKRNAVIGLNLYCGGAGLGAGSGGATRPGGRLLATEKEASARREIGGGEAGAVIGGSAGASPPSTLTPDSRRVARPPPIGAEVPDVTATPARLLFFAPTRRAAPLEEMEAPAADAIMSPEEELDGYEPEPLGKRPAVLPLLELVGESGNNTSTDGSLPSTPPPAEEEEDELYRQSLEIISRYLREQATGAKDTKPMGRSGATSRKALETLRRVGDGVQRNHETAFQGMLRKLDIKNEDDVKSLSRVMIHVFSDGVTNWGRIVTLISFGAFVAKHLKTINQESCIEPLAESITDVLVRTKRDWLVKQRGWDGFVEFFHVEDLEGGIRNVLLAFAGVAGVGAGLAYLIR
# TNF death inh: inhibitors of TNF-alpha triggered necroptosis, primary screen, cell-based, Jurkat FADD-/-, single concentration; Jurkat FADD-/- TNF necroptosis rescue, ATP luminescence, 24 h; 0 = TNF only, 100 = no-TNF cells; activation (protection from cell death), % at 10 µM; hit rate 0.068% among 220,000; AID 463075, 2010;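 active = activation, meaning protection from cell death, of at least 50% relative to plate controls; inactive = activation below 50%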;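 also: necroptosis triggered by 40 ng/mL TNF-alpha added together with compound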
# Mcl1-Noxa inh: Mcl-1/Noxa binding inhibitors, primary screen, biochemical, TR-FRET, 1536-well; TR-FRET Mcl-1/Noxa peptide binding, 2 h; hit rate 1.5% among 220,000; inhibition, % at 21.7 µM; Induced myeloid leukemia cell differentiation protein Mcl-1 (Homo sapiens), Q07820; AID 1022, 2008;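 active = compounds that cut the protein-peptide binding signal by more than 50% relative to plate controls in a single-dose test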;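 also: His-tagged Mcl-1 with rhodamine Noxa BH3 peptide and terbium anti-His antibody; 0% = Mcl-1 plus Noxa peptide wells and 100% = peptide-only wells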
# Bim-Mcl-1: inhibitors of Bim peptide binding to Mcl-1, primary screen, biochemical, bead-based flow cytometry, multiplex. hit rate 0.1% among 190,000. AID 1009, 2008. inhibition, % at 10 µM. Bim peptide-Mcl-1 binding. Induced myeloid leukemia cell differentiation protein Mcl-1 (Homo sapiens), Q07820; in the data active = inhibition above about 40%;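 also: 0% = no compound tracer wells and 100% = peptide blocker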
# MCL1 BIM primary: inhibitors of MCL1 binding to BIM-BH3, primary screen, biochemical, fluorescence polarization. GST-MCL1 / FITC-Bim-BH3 fluorescence polarization. inhibition, % at 10.9 µM. hit rate 0.68% among 320,000;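 active = inhibition above the mean inhibition of all tested compounds plus 3 SD, set per campaign, cut at about 40% in these data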;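 also: 0% = DMSO wells and 100% = unlabeled Bim-BH3 peptide control; higher means more loss of mP so more displacement of Bim peptide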
# Active calls of the source: *; · = not tested or not shown. Hits are enriched below; roughly 2.4% of the tested compounds scored in any of these assays.
SMILES,zVAD death inh,Mcl1-Bid inh,TNF death inh,Mcl1-Noxa inh,Bim-Mcl-1,MCL1 BIM primary
O=[N+]([O-])c1cc(F)c2cccnc2c1O,0,-109,-1,-30,·,-6
O=C(/C=C/c1ccncc1)c1ccc(NC(=O)c2ccccc2F)cc1,15,52*,-3,-15,8,-24
CN1C2C=C3C(C#N)=C(N)C(C#N)(C#N)[C@H](c4c(F)cccc4F)[C@H]3C1CC2 (stereo not given in full),0,-66,-2,4,-1,17
CCOC(=O)C1=c2/c(=C/c3ccncc3)c(N)c(C(=O)OC)n2C(=O)C(c2ccncc2)S1 (stereo not given),-2,62*,-5,30,3,-9
Oc1cc2c(cc1C(c1ccc(Br)cc1)N1CCCC1)OCO2 (stereo not given),1,90*,2,82*,4,·
COc1cc(NS(=O)(=O)c2ccc(NC(=S)NC(=O)c3sc4cc(F)ccc4c3Cl)cc2)nc(OC)n1,2,33,0,88*,-16,8
COc1ccccc1CC(NC(C)=O)C(=O)NC1CCN(C(=O)Nc2ccc(F)cc2)CC1 (stereo not given),·,·,·,·,·,-2
COC(=O)c1cc(OC)c(OC)cc1NCC(=O)Nc1ccc(C)cc1,1,81*,2,16,-4,23
COCC1CCN(C(=O)c2cc(COc3cc(C)c(Cl)c(C)c3)on2)C1 (stereo not given),·,·,·,·,·,3
Cc1ccc(CNC(=O)c2ccc(-n3cccc3)cc2)cc1,0,-61,1,81*,3,·
CCc1ccccc1NC(=O)CSc1ccsc1[N+](=O)[O-],1,-57,2,54*,-3,34
COC(C(=O)Nc1ccccc1F)c1ccccc1 (stereo not given),10,-12,84*,8,0,-3
COc1ccc(NC(=O)CSc2ncnc3c2sc2ccccc23)c(OC)c1,1,16,2,79*,1,2
COc1cccc(NC(=O)Nc2ccncc2)c1,0,-14,0,9,0,0
CSc1c(CC(=O)Nc2ccccc2Cl)n(Cc2ccccc2)c2ccccc12,0,-22,-1,·,-2,0
CC(C)(C)NCC(O)COc1ccccc1C(C)(C)C (stereo not given),4,-33,6,54*,-1,4
O/N=C/c1cc(Br)ccc1OCc1ccccc1F,0,·,-6,·,·,0
CC(=O)Nc1ccc(NC2=CC(=O)c3ccccc3C2=O)cc1,·,·,·,·,·,2
COc1cc(/C=C(/C#N)c2nc3ccccc3c(=O)[nH]2)ccc1O,1,70*,1,42,-2,-57
CC(=O)c1c(C)[nH]c(C(=O)NCCc2c[nH]c3ccccc23)c1C,·,·,·,·,·,5
CC1CCCCC1NC(=O)c1ccc2c(c1)[nH]c(=O)n2C1CCCC1 (stereo not given),1,8,-3,82*,-4,3
O=C(CNc1ccc2c(c1)OCO2)N/N=C\c1ccccc1Cl,2,-9,1,20,-6,16
O=C(O)COc1ccccc1/C=C1\SC(=S)N(c2cccnc2)C1=O,0,-47,-3,-3,·,8
CN(C(=O)c1ccc(Cl)cc1)C1=CCCCC1CCC#N (stereo not given),0,65*,0,2,0,2
O=C(C=C1SCCS1)/C=C/c1ccco1,0,-42,-5,42,-3,37
SMILES,zVAD death inh,Mcl1-Bid inh,TNF death inh,Mcl1-Noxa inh,Bim-Mcl-1,MCL1 BIM primary
CN1C2C=C3C(C#N)=C(N)C(C#N)(C#N)[C@@H](c4cccs4)C3C1CC2 (stereo not given in full),1,-18,1,10,-5,46*
N#C/C(=C/c1ccc(-c2ccc(S(N)(=O)=O)cc2)o1)C(=O)Nc1ccccc1,4,-18,5,36,3,6
COc1ccc(C=Nc2cccnc2N)cc1,·,·,·,·,·,45*
CC(=O)c1sc2nc(CSc3nncn3C)[nH]c(=O)c2c1C,1,54*,2,21,2,-16
Cc1ccc(NC2c3ncccc3C(=O)N2Cc2ccc(F)cc2)cc1 (stereo not given),0,51*,3,32,-4,3
Cc1ccc(NC(=O)COc2ccc(N(C)S(=O)(=O)c3ccc(F)cc3)cc2)cc1,·,·,·,·,·,-1
CCCCN(Cc1cc2cc(OC)ccc2[nH]c1=O)C(=O)c1ccccn1,0,65*,0,5,-3,7
Cc1nnsc1C(=O)NNc1c(Cl)cccc1Cl,-1,-4,84*,14,·,12
CCOC(=O)C(C(C)=O)c1c(Br)c(O)c(O)c2c(C(=O)c3ccc(C)cc3)coc12 (stereo not given),11,20,-16,68*,4,26
O=C(Nc1cc(-c2ccccc2)nn1-c1ccccc1)c1ccccc1F,·,·,·,·,·,5
COc1ccc2nc(C)cc(SCC(=O)Nc3c(C)cc(C)cc3C)c2c1,1,-9,0,-4,2,-5
COc1cc(/C=C(\C#N)C(=O)NCCc2ccccc2)cc(OC)c1O,-2,5,0,18,-6,-43
CC(C)(C)N=C1NN=C(c2ccc(Cl)cc2)CS1,3,-33,7,5,·,-11
O=C(CSc1nnc(-c2ccccc2)c(-c2ccccc2)n1)NCc1ccco1,-1,-12,-7,1,-4,-1
CCCN1CC=C2C(C#N)=C(N)C(C#N)(C#N)C(c3cccc(OC)c3OC)C2C1 (stereo not given),-1,-54,-2,-39,-5,140*
CC(=O)Nc1ccc(C(=O)Nc2nc(-c3ccccn3)cs2)cc1,2,-30,-4,70*,-2,1
CCC(=O)NCCn1c(C)cc2ccccc21,0,-37,0,2,2,18
Cc1sc2ncnc(NCCN3CCOCC3)c2c1C,-1,55*,-3,17,-5,-1
N#C/C(=C(/O)CSc1nnc(Cc2cccs2)n1C1CCCCC1)c1nc2ccccc2[nH]1,2,-65,4,52*,7,-2
C=CCn1c(SCC(=O)c2[nH]c(C)c(C(C)=O)c2C)nnc1-c1ccncc1,0,5,1,8,-1,-4
COC(=O)c1ccccc1NC(=O)c1ccc(COc2ccc3c(c2)CCC3)cc1,0,58*,-3,10,0,0
O=c1oc2cc(O)ccc2cc1-c1nc2c(s1)CCc1ccccc1-2,1,-37,1,54*,·,27
O=C1CC(c2ccccc2)Oc2cc(O)cc(O)c21 (stereo not given),0,-59,-2,8,·,2
CC(C)CCn1c(SCC(=O)NC2CCS(=O)(=O)C2)nc2cc(Cl)ccc2c1=O (stereo not given),·,·,·,·,·,4
Cc1cc(C)c2c(c1)[C@@H]1C=CC[C@@H]1[C@H](c1ccc(S(=O)(=O)N3CCOCC3)cc1)N2,0,17,-1,67*,6,25
